# System: FXR:RXRa (NR concentration 270 nM, RXRa partner concentration 90 nM)
# Assay: PBM binding z-score (relative to random genomic background probes); higher = stronger binding; sequences stand for … in GC…GCGATTGACAGCGTAGAATGAAGG
# In short: (§1)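 Regression normalization was applied to scanned fluorescence from custom Agilent 4×180K protein-binding microarrays. Before scanning, arrays were incubated 1 h with ligand-free nuclear receptor dimers, and binding was detected with antibodies against each partner (one per run). Binding z-scores use the random background probes as reference.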
row,Sequence,PBM binding z-score
1,TCTCGGAGGACACGAAGGTCAGAGCCTTCCAGAG,1.54
2,ACAGACAGGTGAGTGAAGGTAACGCAGCTGGACG,0.617
3,AGTCAAAGTTCAGGACGAGGTATCGTAAAGCACG,3.59
4,TCTAGTTGGTCACGGCGGTCACACACGACGGGTA,0.993
5,ACTGACGGGTCAACGAGGTTATAGCACGCGTATA,5.56
6,TCGAGTAGGTTAGGGGCAATCAGAATGGCGTCGA,0.369
7,AGAATGAGGTTAAGATCAGCGAAACAGAATACAT,2.2
8,TCAGACAAGTGAAGGTAACTCAGGTACGCAGTCG,0.55
9,ACTATTAGTTGACTTAGGGCAACCGCTACGACGC,0.0697
10,ATGTGTAGGTTAAGGGTCATTCAGGTTGGTTCGC,5.28
11,CAAACTCGGTCACGAAAGGTCAAAGTCGAATGAC,6.39
12,ATATATAGGTTACATCCGGGTCATTCAGGCTATG,3.03
13,AGAATGAGGTTACCAAAGATCATGGAAACGCTTG,2.05
14,TTACCAAGCTGAAAGGTCGTTGATGCACGCCTTG,0.616
15,CTCGAAAGGTCGTGCTCAGCTGAGTATACCAAAC,4.95
16,ACCGAAAGGTCGACGAGGTGAGTATACACCGTTT,4.37
17,AGCATGAGGTTATTAAGATCAGGGAATTGCGGTC,1.6
18,AGAACGAGGGCAATGATTTGATAGCACGGGTGGC,0.321
19,TCATATAGGTAATACAGGTGACAGTCGGCATCTA,1.08
20,CCTAGCAGGCCAATCTGGGCCACTCAAGGCTTGA,-0.284

row,Sequence,PBM binding z-score
1,CCAAACAGGTGAGAAGGTAACTCAGCCTCGATTA,-0.19
2,GTTAGTTGGTCAGTAAAAGGTCACACACCGGTCG,3.73
3,TCATATAGGTAAATGCTAGGGGAAAGTCCGATCT,0.958
4,CCTTACGGTTCACTCCAGGTTATAGCATCGGAGT,2.82
5,ACTAGCAGGCCAAGTTTGGGTCTCTCAAACAAAG,-0.742
6,TCGACTAGGTTAGTCGGGGCATTCAGCCAACATA,-0.0811
7,ATCTCTAGGTAACGAAGTTCAGTGAATGCCGAAC,0.145
8,CATACAGGGTCAGCCAGGCCAGAGTAGGGACGGC,4.87
9,ATATGAAGGTTAGCTGGGGTCATTCAGACTAGGC,5.27
10,ATCTCTAGGTAAAGATAGTTCAGCGAATGCAAAT,0.212
11,TATACAGGGTCAAAGCCCAGAGTACGAATGTCGA,7.38
12,TCTGCTAAGTCAACGATGGTCAGCTAATCTGCTA,-0.531
13,ATATGTAGGTTACATCCGGGTTATTCAGGCTATG,0.937
14,CCTATTACTTGACCATAAGGGCAACCGAAGCTCG,1.19
15,CCTATTAGTTGACCATAAGGGCGACCGAAGCTCG,0.484
16,TCTAGTTGGTCACTGAGGTCACACACGACGGGTA,4.03
17,TCTGCTAGGTCAACGATGGTCAGCTCATCTGCTA,3.56
18,AGAATGAGGTTATACGCAGATCAGGGAAGAAAGT,2.11
19,TCTATTAGTTGTTTAGGGCAACCGAAACAGCGGA,0.479
20,CCCGACAGGTGAAAGGTAACTCAGTCTGGTACGC,0.639

# System: LXRa:RXRa (NR concentration 270 nM, RXRa partner concentration 90 nM)
# Assay: as above
# In short: as §1
row,Sequence,PBM binding z-score
1,TCTCGGAGGACACGAAGGTCAGAGCCTTCCAGAG,1.56
2,ACAGACAGGTGAGTGAAGGTAACGCAGCTGGACG,0.126
3,AGTCAAAGTTCAGGACGAGGTATCGTAAAGCACG,3.83
4,TCTAGTTGGTCACGGCGGTCACACACGACGGGTA,1.08
5,ACTGACGGGTCAACGAGGTTATAGCACGCGTATA,4.16
6,TCGAGTAGGTTAGGGGCAATCAGAATGGCGTCGA,0.37
7,AGAATGAGGTTAAGATCAGCGAAACAGAATACAT,1.69
8,TCAGACAAGTGAAGGTAACTCAGGTACGCAGTCG,1.36
9,ACTATTAGTTGACTTAGGGCAACCGCTACGACGC,0.317
10,ATGTGTAGGTTAAGGGTCATTCAGGTTGGTTCGC,4.85
11,CAAACTCGGTCACGAAAGGTCAAAGTCGAATGAC,7.32
12,ATATATAGGTTACATCCGGGTCATTCAGGCTATG,5.06
13,AGAATGAGGTTACCAAAGATCATGGAAACGCTTG,6.75
14,TTACCAAGCTGAAAGGTCGTTGATGCACGCCTTG,0.94
15,CTCGAAAGGTCGTGCTCAGCTGAGTATACCAAAC,3.96
16,ACCGAAAGGTCGACGAGGTGAGTATACACCGTTT,3.09
17,AGCATGAGGTTATTAAGATCAGGGAATTGCGGTC,1.5
18,AGAACGAGGGCAATGATTTGATAGCACGGGTGGC,0.43
19,TCATATAGGTAATACAGGTGACAGTCGGCATCTA,1.27
20,CCTAGCAGGCCAATCTGGGCCACTCAAGGCTTGA,-0.644

row,Sequence,PBM binding z-score
1,CCAAACAGGTGAGAAGGTAACTCAGCCTCGATTA,-0.0558
2,GTTAGTTGGTCAGTAAAAGGTCACACACCGGTCG,4.28
3,TCATATAGGTAAATGCTAGGGGAAAGTCCGATCT,0.949
4,CCTTACGGTTCACTCCAGGTTATAGCATCGGAGT,6.46
5,ACTAGCAGGCCAAGTTTGGGTCTCTCAAACAAAG,-0.825
6,TCGACTAGGTTAGTCGGGGCATTCAGCCAACATA,-0.0624
7,ATCTCTAGGTAACGAAGTTCAGTGAATGCCGAAC,0.276
8,CATACAGGGTCAGCCAGGCCAGAGTAGGGACGGC,3.33
9,ATATGAAGGTTAGCTGGGGTCATTCAGACTAGGC,6.28
10,ATCTCTAGGTAAAGATAGTTCAGCGAATGCAAAT,4.41
11,TATACAGGGTCAAAGCCCAGAGTACGAATGTCGA,5.88
12,TCTGCTAAGTCAACGATGGTCAGCTAATCTGCTA,-0.432
13,ATATGTAGGTTACATCCGGGTTATTCAGGCTATG,3.18
14,CCTATTACTTGACCATAAGGGCAACCGAAGCTCG,0.716
15,CCTATTAGTTGACCATAAGGGCGACCGAAGCTCG,0.482
16,TCTAGTTGGTCACTGAGGTCACACACGACGGGTA,3.64
17,TCTGCTAGGTCAACGATGGTCAGCTCATCTGCTA,2.79
18,AGAATGAGGTTATACGCAGATCAGGGAAGAAAGT,2.13
19,TCTATTAGTTGTTTAGGGCAACCGAAACAGCGGA,0.468
20,CCCGACAGGTGAAAGGTAACTCAGTCTGGTACGC,0.898
